Test results reported in ChEMBL document CHEMBL1961873, “Compounds: GSK PKIS; Assays: Nanosyn kinase panel” (2012).

Target: Serine/threonine-protein kinase MARK1 (Homo sapiens) (UniProt Q9P0L2);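 also: reported values are mean percent inhibition of MARK1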
Conditions: at 1 µM

Serine/threonine-protein kinase MARK1 (Homo sapiens), sequence (Q9P0L2 whole entry, looked up): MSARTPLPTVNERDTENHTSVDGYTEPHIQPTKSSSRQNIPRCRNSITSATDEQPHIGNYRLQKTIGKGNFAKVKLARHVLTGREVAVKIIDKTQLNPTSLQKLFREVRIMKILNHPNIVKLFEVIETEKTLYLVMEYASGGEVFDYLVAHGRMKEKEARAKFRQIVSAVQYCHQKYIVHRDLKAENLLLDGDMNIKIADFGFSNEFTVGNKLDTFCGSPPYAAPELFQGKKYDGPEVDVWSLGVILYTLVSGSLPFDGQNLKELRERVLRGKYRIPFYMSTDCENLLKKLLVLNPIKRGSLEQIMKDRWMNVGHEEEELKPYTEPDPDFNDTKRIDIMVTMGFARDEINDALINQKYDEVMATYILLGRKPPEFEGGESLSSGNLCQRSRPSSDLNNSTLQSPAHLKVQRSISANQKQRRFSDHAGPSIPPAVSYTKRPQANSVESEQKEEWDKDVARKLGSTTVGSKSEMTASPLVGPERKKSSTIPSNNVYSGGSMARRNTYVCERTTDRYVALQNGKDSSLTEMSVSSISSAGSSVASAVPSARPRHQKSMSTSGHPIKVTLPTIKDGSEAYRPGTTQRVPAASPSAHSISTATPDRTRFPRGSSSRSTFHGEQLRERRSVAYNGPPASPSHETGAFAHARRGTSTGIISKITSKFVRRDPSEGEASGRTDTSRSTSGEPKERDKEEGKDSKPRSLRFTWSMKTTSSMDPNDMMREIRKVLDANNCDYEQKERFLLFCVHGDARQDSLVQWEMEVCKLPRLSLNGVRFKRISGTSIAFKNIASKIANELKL

Question: Which inhibition does the source give for O=C(Nc1n[nH]c2cc(-c3ccccc3)ccc12)C1CC1 here?
Answer: 9.42%

Question: For Cc1ccc(C(=O)NC2CCC2)cc1-c1ccc(C(=O)NCC2CC2)cc1, which inhibition is on record?
Answer: 1.46%

Question: O=C(Nc1n[nH]c2cc(-c3cc(F)ccc3F)ccc12)C1CC1 was tested. Which inhibition did it give?
Answer: 5.89%

Question: With CNC(=O)c1cncc(/C=C/c2c(C)cccc2C)c1 as the compound, how does the inhibition read?
Answer: 0.89%

Question: For O=C(Nc1n[nH]c2nc(-c3ccc(O)cc3)c(Br)cc12)C1CC1, which inhibition is on record?
Answer: 9.58%

Question: How did the inhibition turn out when NS(=O)(=O)c1ccc(N/N=C2\C(=O)Nc3ccc(-c4cnco4)cc32)cc1 was run?
Answer: 15.6%

Question: With Fc1ccc(-c2ncn(CCCN3CCOCC3)c2-c2ccncc2)cc1 as the compound, how does the inhibition read?
Answer: 0.81%

Question: C[C@@H](Oc1cc(-n2cnc3ccc(OCC4CCN(C)CC4)cc32)sc1C(N)=O)c1ccccc1Cl was tested. Which inhibition did it give?
Answer: 24.3%

Question: For CCc1ccc(Oc2nccc(-c3c(-c4ccc(F)cc4)ncn3C3CCNCC3)n2)cc1, which inhibition is on record?
Answer: 7.96%

Question: COc1cccc(/C=N/Nc2ncnc3c2cnn3-c2cccc(OC)c2)c1 was tested. Which inhibition did it give?
Answer: 2.26%

Question: For COc1ccc2cc(-c3c(-c4ccncc4)nc(-c4ccc(S(C)(=O)=O)cc4C)n3C)ccc2c1, which inhibition is on record?
Answer: 4.84%

Question: With CS(=O)(=O)CCNCc1ccc(-c2ccc3ncnc(Nc4ccc(OCc5ccccc5)c(Br)c4)c3c2)o1 as the compound, how does the inhibition read?
Answer: 1.61%

Question: How did the inhibition turn out when Fc1ccc(-c2ncn(C3CCNCC3)c2-c2ccnc(Oc3ccc(Oc4ccccc4)cc3)n2)cc1 was run?
Answer: 4.13%

Question: Which inhibition does the source give for O=C1Nc2ccc(I)cc2C1=Cc1cc(Br)c(O)c(Br)c1 here?
Answer: 2.09%

Question: COc1cc(Nc2ncc3c(C)nc(-c4cccc(Oc5ccccc5)c4)n3n2)cc(OC)c1OC was tested. Which inhibition did it give?
Answer: 6.76%

Question: For CN1CCN(CCCNc2nc3ccc(Oc4ccc(NC(=O)Nc5cc(C(F)(F)F)ccc5F)cc4)cc3[nH]2)CC1, which inhibition is on record?
Answer: 0.66%

Question: Which inhibition does the source give for COc1cc(Nc2ncc(-c3ccccc3)o2)cc(OC)c1OC here?
Answer: 15.6%

Question: With COc1ccc(C2=C(N3CCc4ccccc43)C(=O)NC2=O)cc1 as the compound, how does the inhibition read?
Answer: 5.45%

Question: For Cc1ccc(C(=O)NC(C)C)cc1-c1ccc(C(=O)NCC2CC2)cc1, which inhibition is on record?
Answer: 0.65%

Question: Which inhibition does the source give for NC(=O)c1cc(-c2ccc(F)cc2)cc(-c2ccncc2)c1N here?
Answer: 4.17%

Question: With Clc1ccc(CNc2nccc(-c3cnn4ncccc34)n2)cc1 as the compound, how does the inhibition read?
Answer: 1.16%

Question: Which inhibition does the source give for O=C1Nc2ccccc2/C1=C/Nc1ccc(-n2cncn2)cc1 here?
Answer: 25.4%

Question: With Fc1ccc(-c2ncn(C3CCNCC3)c2-c2ccnc(Oc3ccc(F)c(F)c3)n2)cc1 as the compound, how does the inhibition read?
Answer: 4.99%

Question: With CN(c1ccc(NC(=O)Nc2c(Cl)cccc2Cl)cc1)c1ccnc(Nc2cccc(CS(C)(=O)=O)c2)n1 as the compound, how does the inhibition read?
Answer: 10.8%

Question: With NC(=O)Cc1ccccc1Oc1nccc(-c2c(-c3ccc(F)cc3)ncn2C2CCNCC2)n1 as the compound, how does the inhibition read?
Answer: 4.3%

Question: CN(C)CCOc1ccc(-c2cc(-c3ccc4c(c3)CCC4=NO)c(-c3ccncc3)o2)cc1 was tested. Which inhibition did it give?
Answer: 1.81%

Question: Which inhibition does the source give for CN(C)c1ccc2c(c1)/C(=C/Nc1ccc(S(N)(=O)=O)cc1)C(=O)N2 here?
Answer: 36.4%

Question: For COc1cc(C)c(N(C)C(=O)CN(C)C)cc1Nc1nc(Nc2cccc(F)c2C(N)=O)c2cc[nH]c2n1, which inhibition is on record?
Answer: 1.97%

Question: For O=C(NCC1CC1)c1ccc(-c2cccc(C(=O)NC3CC3)c2)cc1, which inhibition is on record?
Answer: 1.62%

Question: COc1cc(N2CCN(C(C)C)CC2)ccc1Nc1nc(Nc2ccc(F)cc2C(=O)NC[C@@H](O)CO)c2cc[nH]c2n1 was tested. Which inhibition did it give?
Answer: 7.69%

Question: For NC(=O)c1ccc(Oc2nccc(-c3c(-c4ccc(F)cc4)ncn3C3CCNCC3)n2)cc1, which inhibition is on record?
Answer: 4.16%

Question: With COc1cc2ncn(-c3cc(OCCc4ccccc4)c(C(N)=O)s3)c2cc1OC as the compound, how does the inhibition read?
Answer: 3.45%

Question: For CCc1cccc(CC)c1/C=C/c1cncc(C(=O)NC)c1, which inhibition is on record?
Answer: 1.27%

Question: With COc1ccc2cc(-c3c(-c4ccncc4)nc(-c4ccc([S+](C)[O-])cc4C)n3C)ccc2c1 (stereo not drawn) as the compound, how does the inhibition read?
Answer: -1.81%

Target: MAP/microtubule affinity-regulating kinase 3 (Homo sapiens) (UniProt P27448);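 also: mean percent inhibition of MARK3 kinase activity, measured within the GSK PKIS screening panel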
Sequence (P27448 whole entry, looked up): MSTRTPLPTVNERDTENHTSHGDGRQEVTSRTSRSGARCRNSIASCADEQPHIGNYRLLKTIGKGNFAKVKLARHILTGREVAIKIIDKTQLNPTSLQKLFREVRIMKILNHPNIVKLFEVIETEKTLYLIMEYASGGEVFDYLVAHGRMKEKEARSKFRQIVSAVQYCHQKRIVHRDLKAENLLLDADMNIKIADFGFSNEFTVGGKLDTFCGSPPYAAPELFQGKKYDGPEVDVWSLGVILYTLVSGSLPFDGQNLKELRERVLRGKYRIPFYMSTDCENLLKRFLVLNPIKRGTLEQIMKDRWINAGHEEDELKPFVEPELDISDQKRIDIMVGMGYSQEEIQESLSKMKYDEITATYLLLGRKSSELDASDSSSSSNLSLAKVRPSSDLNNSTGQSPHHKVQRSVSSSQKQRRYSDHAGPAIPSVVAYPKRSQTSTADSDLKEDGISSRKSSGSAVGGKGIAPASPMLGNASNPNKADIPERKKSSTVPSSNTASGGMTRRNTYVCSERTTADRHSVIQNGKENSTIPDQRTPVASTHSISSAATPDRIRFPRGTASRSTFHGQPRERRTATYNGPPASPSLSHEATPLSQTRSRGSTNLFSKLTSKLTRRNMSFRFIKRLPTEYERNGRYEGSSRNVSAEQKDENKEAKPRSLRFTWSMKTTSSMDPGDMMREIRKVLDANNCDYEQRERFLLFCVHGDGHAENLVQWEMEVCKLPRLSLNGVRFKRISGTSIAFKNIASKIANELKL
Conditions: at 0.1 µM

Question: How did the inhibition turn out when O=C(Nc1n[nH]c2cc(-c3ccccc3)ccc12)C1CC1 was run?
Answer: 5.89%

Question: For Cc1ccc(C(=O)NC2CCC2)cc1-c1ccc(C(=O)NCC2CC2)cc1, which inhibition is on record?
Answer: 3.09%

Question: How did the inhibition turn out when O=C(Nc1n[nH]c2cc(-c3cc(F)ccc3F)ccc12)C1CC1 was run?
Answer: 2.76%

Question: Which inhibition does the source give for CNC(=O)c1cncc(/C=C/c2c(C)cccc2C)c1 here?
Answer: 0.44%

Question: O=C(Nc1n[nH]c2nc(-c3ccc(O)cc3)c(Br)cc12)C1CC1 was tested. Which inhibition did it give?
Answer: 3.96%

Question: How did the inhibition turn out when NS(=O)(=O)c1ccc(N/N=C2\C(=O)Nc3ccc(-c4cnco4)cc32)cc1 was run?
Answer: 2.61%

Question: For Fc1ccc(-c2ncn(CCCN3CCOCC3)c2-c2ccncc2)cc1, which inhibition is on record?
Answer: 2.21%

Question: For C[C@@H](Oc1cc(-n2cnc3ccc(OCC4CCN(C)CC4)cc32)sc1C(N)=O)c1ccccc1Cl, which inhibition is on record?
Answer: 4.91%

Question: Which inhibition does the source give for CCc1ccc(Oc2nccc(-c3c(-c4ccc(F)cc4)ncn3C3CCNCC3)n2)cc1 here?
Answer: 3.13%

Question: With COc1cccc(/C=N/Nc2ncnc3c2cnn3-c2cccc(OC)c2)c1 as the compound, how does the inhibition read?
Answer: -0.24%

Question: For COc1ccc2cc(-c3c(-c4ccncc4)nc(-c4ccc(S(C)(=O)=O)cc4C)n3C)ccc2c1, which inhibition is on record?
Answer: 1.58%

Question: CS(=O)(=O)CCNCc1ccc(-c2ccc3ncnc(Nc4ccc(OCc5ccccc5)c(Br)c4)c3c2)o1 was tested. Which inhibition did it give?
Answer: 3.89%

Question: Which inhibition does the source give for Fc1ccc(-c2ncn(C3CCNCC3)c2-c2ccnc(Oc3ccc(Oc4ccccc4)cc3)n2)cc1 here?
Answer: 2.76%

Question: For O=C1Nc2ccc(I)cc2C1=Cc1cc(Br)c(O)c(Br)c1, which inhibition is on record?
Answer: -0.57%

Question: Which inhibition does the source give for COc1cc(Nc2ncc3c(C)nc(-c4cccc(Oc5ccccc5)c4)n3n2)cc(OC)c1OC here?
Answer: 3.73%

Question: How did the inhibition turn out when CN1CCN(CCCNc2nc3ccc(Oc4ccc(NC(=O)Nc5cc(C(F)(F)F)ccc5F)cc4)cc3[nH]2)CC1 was run?
Answer: 5.08%

Question: How did the inhibition turn out when COc1cc(Nc2ncc(-c3ccccc3)o2)cc(OC)c1OC was run?
Answer: 2.51%

Question: Which inhibition does the source give for COc1ccc(C2=C(N3CCc4ccccc43)C(=O)NC2=O)cc1 here?
Answer: 3.65%

Question: Which inhibition does the source give for Cc1ccc(C(=O)NC(C)C)cc1-c1ccc(C(=O)NCC2CC2)cc1 here?
Answer: 0.19%

Question: For NC(=O)c1cc(-c2ccc(F)cc2)cc(-c2ccncc2)c1N, which inhibition is on record?
Answer: 3.27%

Question: How did the inhibition turn out when Clc1ccc(CNc2nccc(-c3cnn4ncccc34)n2)cc1 was run?
Answer: 0.99%

Question: With O=C1Nc2ccccc2/C1=C/Nc1ccc(-n2cncn2)cc1 as the compound, how does the inhibition read?
Answer: 3.28%

Question: With Fc1ccc(-c2ncn(C3CCNCC3)c2-c2ccnc(Oc3ccc(F)c(F)c3)n2)cc1 as the compound, how does the inhibition read?
Answer: 3.47%

Question: For CN(c1ccc(NC(=O)Nc2c(Cl)cccc2Cl)cc1)c1ccnc(Nc2cccc(CS(C)(=O)=O)c2)n1, which inhibition is on record?
Answer: 2.64%

Question: For NC(=O)Cc1ccccc1Oc1nccc(-c2c(-c3ccc(F)cc3)ncn2C2CCNCC2)n1, which inhibition is on record?
Answer: 9.03%

Question: For CN(C)CCOc1ccc(-c2cc(-c3ccc4c(c3)CCC4=NO)c(-c3ccncc3)o2)cc1, which inhibition is on record?
Answer: -5.74%

Question: How did the inhibition turn out when CN(C)c1ccc2c(c1)/C(=C/Nc1ccc(S(N)(=O)=O)cc1)C(=O)N2 was run?
Answer: 6.41%

Question: Which inhibition does the source give for COc1cc(C)c(N(C)C(=O)CN(C)C)cc1Nc1nc(Nc2cccc(F)c2C(N)=O)c2cc[nH]c2n1 here?
Answer: 3.34%

Question: With O=C(NCC1CC1)c1ccc(-c2cccc(C(=O)NC3CC3)c2)cc1 as the compound, how does the inhibition read?
Answer: 4.12%

Question: With COc1cc(N2CCN(C(C)C)CC2)ccc1Nc1nc(Nc2ccc(F)cc2C(=O)NC[C@@H](O)CO)c2cc[nH]c2n1 as the compound, how does the inhibition read?
Answer: 1.03%

Question: Which inhibition does the source give for NC(=O)c1ccc(Oc2nccc(-c3c(-c4ccc(F)cc4)ncn3C3CCNCC3)n2)cc1 here?
Answer: 3.42%

Question: COc1cc2ncn(-c3cc(OCCc4ccccc4)c(C(N)=O)s3)c2cc1OC was tested. Which inhibition did it give?
Answer: 3.88%

Question: CCc1cccc(CC)c1/C=C/c1cncc(C(=O)NC)c1 was tested. Which inhibition did it give?
Answer: 3.86%

Question: For COc1ccc2cc(-c3c(-c4ccncc4)nc(-c4ccc([S+](C)[O-])cc4C)n3C)ccc2c1 (stereo not drawn), which inhibition is on record?
Answer: 0.61%
